This note sets out measurements from ChEMBL document CHEMBL4513135, “CO-ADD screening of IQOG CSIS (Spain) compounds”.

The test system of one test is Klebsiella pneumoniae. To be noted: Concentration 32 ug.mL-1, ASSAY_TEST Inhibition of Bacterial Growth, detection method Absorption (OD600), MEDIA CAMHB, plate type 384well, NBS, CORNING #3640, time 18 hr.
For the next test, the system named is Candida albicans. Conditions: 32 ug/mL.
Another test deals with Cryptococcus neoformans. To be noted: Concentration 32 ug.mL-1; ASSAY_TEST Inhibition of Fungal Growth; detection method Resazurin; Absorption (OD600-OD570); plate type 384well; NBS; CORNING #3640. For orientation: Alamar Blue is a resazurin reagent that responds to reducing activity.

Where “and” joins values, the source holds several entries; their conditions need not be identical. Equal entries are not always repeated. Entries with a potency or affinity are not part of this list.

In the case of `COc1ccccc1[C@H]1c2c(ccc3ccccc23)O/C(=N\Br)[C@@]1(Br)C#N`, the Inhibition is 5.34% with Klebsiella pneumoniae, 8.63% with Candida albicans and -5.55% with Cryptococcus neoformans.

For the compound `COc1cccc(C2c3ccc4ccccc4c3OC(=NBr)C2(Br)C#N)c1` (centres undefined), the Inhibition in the test with Klebsiella pneumoniae was 5.65%; in the test with Candida albicans it was -0.64%; with Cryptococcus neoformans, -51.44%.

Regarding `COc1cccc(C2c3c(ccc4ccccc34)OC(=N)C2(Br)C#N)c1` (centres undefined), the Inhibition in the test with Klebsiella pneumoniae (32 ug/mL) is 14.84% and 5.04%.

For `CCOC(=O)C1=C(C)Oc2nc3c(c(N)c2C1c1nccn1C)CCCCC3` (centres undefined), the Inhibition is 6.14% in the test on Klebsiella pneumoniae, 3.82% in the test on Candida albicans and -4.74% in the test on Cryptococcus neoformans.

Regarding `C#CCNc1nc(NCCCCC2CCN(Cc3ccccc3)CC2)c(C#N)cc1C#N`, the figures for the Inhibition with Klebsiella pneumoniae, in the test with Candida albicans and with Cryptococcus neoformans were -10.59%, 4.43% and -10.91%, respectively.

For `COC(=O)C(=Cc1ccc(OC)cc1)NC(C)=O`, the Inhibition in the test with Klebsiella pneumoniae is 12.98%; in the test with Candida albicans, -0.11%; in the test with Cryptococcus neoformans, -2.55%.

Take `C=C1CN(C)c2c(C#N)c(-c3ccccc3)c(C#N)c(=N)n21`: the Inhibition in the test with Klebsiella pneumoniae was 8.43%; with Candida albicans it was -0.24%; in the test on Cryptococcus neoformans, -51.34%.

`C#CCNc1nc(OC)c(C#N)c(-c2ccccc2)c1C#N`: the Inhibition in the test with Klebsiella pneumoniae was 13.71%; with Candida albicans, 1.22%; in the test on Cryptococcus neoformans, -26.89%.

On to `C#CCN(C)Cc1cc2cc(OCc3ccc(OC)c4ncccc34)ccc2n1C`, for which the Inhibition with Klebsiella pneumoniae was -13.41%; in the test on Candida albicans, 6.72%; in the test on Cryptococcus neoformans, -26.86%.

With `COc1cc(C2c3c(nc4c(c3N)CCCC4)Oc3ccc4ccccc4c32)cc(OC)c1OC` (centres undefined), the Inhibition is 23.56% with Klebsiella pneumoniae, 1.11% with Candida albicans and -4.42% in the test with Cryptococcus neoformans.

With `C#CCN(C)c1nc(NCCCCC2CCN(Cc3ccccc3)CC2)c(C#N)cc1C#N`, the figures for the Inhibition in the test with Klebsiella pneumoniae, in the test on Candida albicans and in the test with Cryptococcus neoformans were 0.44%, 3.03% and -41.21%, respectively.

Regarding `O=C(N/N=C/c1c[nH]c2ccccc12)c1cc2ccccc2[nH]1`, the Inhibition in the test with Klebsiella pneumoniae is 11.64%; in the test with Candida albicans it was 0.51%; with Cryptococcus neoformans it was -6.47%.

On to `C=C1CNc2c(C#N)c(-c3ccccc3)c(C#N)c(=N)n21`, for which the Inhibition was 0.65% in the test on Klebsiella pneumoniae, 3.22% in the test with Candida albicans and -41.17% in the test with Cryptococcus neoformans.

Consider `C#CCNc1ncccn1`, for which the Inhibition in the test with Klebsiella pneumoniae was 20.12%; in the test with Candida albicans it was 2.79%; in the test with Cryptococcus neoformans it was -63.47%.

For `CN(N=O)C(=O)NC1(C(=O)O)CC1c1ccccc1` (centres undefined), the Inhibition in the test with Klebsiella pneumoniae is 23.72%; in the test on Candida albicans, 1.7%; with Cryptococcus neoformans, -0.92%.

Regarding `C=C1CN(C)c2c(C#N)c(-c3ccccc3)c(C#N)c(=O)n21`, the Inhibition was -0.48% in the test with Klebsiella pneumoniae, 3.72% with Candida albicans and -24.16% in the test with Cryptococcus neoformans.

Consider `COc1ccc(-c2cc(-c3cc4ccc(OC)cc4nc3Cl)cc(=O)[nH]2)cc1`, for which the Inhibition in the test on Klebsiella pneumoniae is 4.32%; in the test with Candida albicans, -0.61%; in the test with Cryptococcus neoformans, -66.65%.

Take `C#CCN(C)c1nc(N)c(C#N)cc1C#N`: the Inhibition with Klebsiella pneumoniae (32 ug/mL) was 17.2% and 7.82%.

Regarding `O=C(N[C@H]1CC[C@H](O)CC1)c1ccccc1`, the Inhibition is 10.98% in the test with Klebsiella pneumoniae, 2.54% with Candida albicans and -38.05% in the test with Cryptococcus neoformans.

As for `N#CC1(Br)C(=NBr)Oc2c(ccc3ccccc23)C1c1ccccc1[N+](=O)[O-]` (centres undefined), the Inhibition with Klebsiella pneumoniae was 24.4%; with Candida albicans, 25%; in the test on Cryptococcus neoformans, -80.63%.

In the case of `Cc1ccc2[nH]c(=O)c(C=O)cc2c1`, the Inhibition worked out at 6.41% with Klebsiella pneumoniae, 1.79% in the test on Candida albicans and 4.75% in the test with Cryptococcus neoformans.

With `Cc1ccc(C2c3ccc4ccccc4c3Oc3nc4c(c(N)c32)CCCC4)cc1.Cl` (centres undefined), the results for the Inhibition in the test on Klebsiella pneumoniae, in the test on Candida albicans and in the test with Cryptococcus neoformans were -14.84%, 5.49% and 0.21%, respectively.

As for `CC#CCN.Cl`, the Inhibition with Klebsiella pneumoniae is 8.69%; in the test with Candida albicans, 3.96%; in the test with Cryptococcus neoformans it was -2.53%.

For the compound `N#Cc1cc(Br)cc(Br)c1N`, the Inhibition in the test with Klebsiella pneumoniae was -0.57%; in the test with Candida albicans it was 4.77%; in the test on Cryptococcus neoformans, -9.46%.

Consider `CC(=O)Nc1nn(C)c2nc3nc4c(c(N)c3cc12)CCCC4`, for which, in the test on Klebsiella pneumoniae (32 ug/mL), the Inhibition is 12.62% and 9.74%.

As to `C#CCNc1nc(N)c(C#N)c(-c2ccccc2)c1C#N`, the values for the Inhibition with Klebsiella pneumoniae, in the test with Candida albicans and in the test with Cryptococcus neoformans were -20.09%, 2.85% and -2.34%, respectively.

Consider `CCOC(=O)c1c(C)nc2nc3c(c(N)c2c1-c1ccc(Cl)cc1)CCCCC3`, for which the Inhibition in the test on Klebsiella pneumoniae was 1.2%; with Candida albicans it was -0.36%; in the test on Cryptococcus neoformans, -57.83%.

Take `CCCCNNC(=O)c1cc2ccccc2[nH]1`: the Inhibition was -6.75% in the test on Klebsiella pneumoniae, -0.51% in the test with Candida albicans and -1.71% in the test on Cryptococcus neoformans.

As for `COc1ccc(-c2cc(-c3cc4c(C)cc(C)cc4nc3Cl)cc(=O)[nH]2)cc1`, the Inhibition turned out to be 4.51% in the test on Klebsiella pneumoniae, 1.74% in the test on Candida albicans and 0.64% in the test on Cryptococcus neoformans.

With `CC(C)(C)OC(=O)Nc1ccccn1`, the Inhibition is 24.53% in the test with Klebsiella pneumoniae, 0.46% in the test on Candida albicans and -68.78% in the test with Cryptococcus neoformans.

As to `COc1ccc2c(c1)cc(CO)n2C`, the results for the Inhibition in the test with Klebsiella pneumoniae, with Candida albicans and with Cryptococcus neoformans were 4.36%, 3.54% and -5.23%, respectively.

`Cn1cc(C=O)c2ccccc21`: the Inhibition in the test on Klebsiella pneumoniae was 2.25%; in the test on Candida albicans, 1.53%; in the test on Cryptococcus neoformans, -4.31%.

Consider `Nc1c2c(nc3c1C(c1ccc([N+](=O)[O-])cc1)c1ccc4ccccc4c1O3)CCCC2` (centres undefined), for which the Inhibition in the test on Klebsiella pneumoniae was -17.7%; in the test with Candida albicans, -1.86%; in the test with Cryptococcus neoformans, -5.85%.

On to `COc1ccc(-c2c(C#N)c(=O)oc3c2ccc2ccccc23)cc1`, for which the Inhibition in the test on Klebsiella pneumoniae (32 ug/mL) was 4.75% and -0.52%; in the test on Candida albicans it was 2.65% and 6.62%.

As for `CCOC(=O)C1=C(C)OC(N)=C(C#N)C1c1ccc(OC)cc1` (centres undefined), the Inhibition is 14.63% in the test on Klebsiella pneumoniae, 2.59% with Candida albicans and -5.46% in the test with Cryptococcus neoformans.

On to `COc1ccc(C2c3c(nc4c(c3N)CCCC4)Oc3ccc4ccccc4c32)c(OC)c1` (centres undefined), for which the Inhibition in the test with Klebsiella pneumoniae worked out at 6.37%; with Candida albicans, 10.9%; with Cryptococcus neoformans, 16.32%.

Consider `COc1ccc2c(ccn2C)c1`, for which the results for the Inhibition in the test with Klebsiella pneumoniae, with Candida albicans and in the test on Cryptococcus neoformans were 14.15%, 1.33% and -1.95%, respectively.

As to `O=C1NC(=S)N/C1=C\c1ccccc1`, the Inhibition is 18.56% with Klebsiella pneumoniae, 0.81% in the test with Candida albicans and -1.21% with Cryptococcus neoformans.

On to `CN(C)c1nc(N)c(C#N)cc1C#N.Cl`, for which the Inhibition was -3.22% and 8.57% in the test with Klebsiella pneumoniae (32 ug/mL); 3.18% and 2.67% with Candida albicans.

One may read the Inhibition as the change of the read-out against control, counted positive when it falls.
